Data on three compounds can be found in PubChem BioAssay (Tox21).

Assay [1] can be described thus: qHTS assay for small molecule agonists of the p53 signaling pathway (AID 651631; calls by dose curve; further: nearly all actives have a fitted effect of over 15% in size). In a few lines:
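We treat p53RE-bla HCT-116 cells with compounds for 16 h at 37 °C, add LiveBLAzer B/G FRET substrate for 2 h at room temperature, and measure fluorescence intensity.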
(In general: qHTS replaces the single test concentration by a dilution series.)

A short description of assay [2]: qHTS assay for small molecules that induce genotoxicity in human embryonic kidney cells expressing luciferase-tagged ATAD5 (AID 651632). Further: nearly all actives have a fitted effect of over 15% in size. Summed up: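 A rise in luciferase signal from ATAD5-tagged HEK293T cells marks genetic stress. Cells were exposed to compounds for 16 hr at 37C, 5% CO2, then luciferase was quantified after a 30 min room-temperature incubation with Amplite.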

The nature of assay [3]: qHTS assay for small molecule agonists of the p53 signaling pathway - cell viability (AID 651633; calls by dose curve;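 further: p53RE-bla HCT reporter cells with a stable beta-lactamase p53 reporter; series mostly up to about 83 µM; nearly all actives have a fitted effect of over 30% in size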). Summed up:
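p53RE-bla cells, seeded at 4,000 per well and rested 5 h at 37 C/5% CO2, received compounds in DMSO for 16 h at 37 C. CellTiter-Glo was then added, and luminescence was read after 30 min at room temperature to gauge cytotoxicity.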

Assay [4] can be described thus: qHTS assay for small molecules that induce genotoxicity in human embryonic kidney cells expressing luciferase-tagged ATAD5 - cell viability (AID 651634; calls by dose curve; further: nearly all actives have a fitted effect of over 25% in size). Summed up:
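Cytotoxicity counter-readout: after 15.5 hr compound treatment at 37C, live-cell protease activity in ATAD5-luciferase HEK293T cells measured by CellTiter-Fluor fluorescence, 30 min development at 37C.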

Assay [5] in a line: qHTS assay for small molecule disruptors of the mitochondrial membrane potential - cell viability (AID 720634; calls by dose curve;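 further: human HepG2 liver cancer cells; series mostly up to about 83 µM; nearly all actives have a fitted effect of over 20% in size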). In a few lines: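 Cytotoxicity was quantified from ATP content by CellTiter-Glo luminescence in the same wells as the MMP dye read-out. HepG2 (2,000 cells/well) were plated overnight and exposed to compounds for 1 hr at 37 C.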
Assay [6] can be described thus: qHTS assay for small molecule disruptors of the mitochondrial membrane potential (AID 720635). Further: potency means the concentration at half of the fitted maximal effect. Summed up: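 HepG2 cells (2,000/well) attached overnight at 37C, then took compound for 1 hr at 37C, 5% CO2. Mito-MPS dye was added for 30 min; fluorescence was read at 490/535 nm (monomers) and 540/590 nm (aggregates).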
Assay [7] in a line: qHTS assay to test for compound auto fluorescence at 590 nm (red) in HepG2 cells (AID 720674). Summed up:
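Intrinsic compound fluorescence in the red window (Ex/Em 540/590 nm) is measured in attached HepG2 cells exposed for 1 hr, DMSO vehicle as baseline, benchmarked to Rose Bengal sodium.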

Assay [8] can be described thus: qHTS assay to test for compound auto fluorescence at 535 nm (green) in HepG2 cells (AID 720675).
A short description of assay [9]: qHTS assay to test for compound auto fluorescence at 460 nm (blue) in HEK293 cells (AID 720678). In a few lines: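 HEK293, 2,000 cells/well, 10% dialyzed FBS; attach 4-5 hr 37C; pin compound or DMSO; o/n 37C/5% CO2; fluorescence 405/460 nm; triamterene-equivalent units.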
Assay [10] can be described thus: qHTS assay to test for compound auto fluorescence at 590 nm (red) in HEK293 cells (AID 720679). Summed up: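 Intensity at 540nm excitation and 590nm emission is reported as Rose Bengal sodium-equivalent autofluorescence. Measurements followed overnight exposure (37C, 5% CO2) of HEK293 cells, 2,000 per well, to 23 nL compound.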
Assay [11] is described as follows: qHTS assay to test for compound auto fluorescence at 535 nm (green) in HEK293 cells (AID 720680).
A short description of assay [12]: qHTS assay to test for compound auto fluorescence at 460 nm (blue) in HEK293 cell free culture (AID 720681). In a few lines:
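Test compounds were pinned into cell-free culture medium (DMEM with 10% FBS) and fluorescence was read directly at Ex/Em 405/460 nm. Signals were expressed as fluorescence equivalents of triamterene, with DMSO vehicle as control.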

The nature of assay [13]: qHTS assay to test for compound auto fluorescence at 590 nm (red) in HEK293 cell free culture (AID 720683). In a few lines: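 Tox21 10K library compounds were pinned into cell-free DMEM with 10% FBS and fluorescence was read at excitation 540 nm. Activity is expressed as Rose Bengal sodium equivalency.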
Assay [14] can be described thus: qHTS assay to test for compound auto fluorescence at 590 nm (red) in HepG2 cell free culture (AID 720684). Summed up:
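Readout: intrinsic compound fluorescence at 590 nm emission after 540 nm excitation, scaled to Rose Bengal sodium. Matrix was cell-free MEM with 10% FBS; DMSO vehicle wells served as control.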

A short description of assay [15]: qHTS assay to test for compound auto fluorescence at 460 nm (blue) in HepG2 cell free culture (AID 720685). Summed up:
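Cell-free plates of MEM plus 10% FBS received 23 nL compound or DMSO vehicle; blue-channel (405/460 nm) intensity scored against triamterene as reference fluorophore.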

Assay [16] can be described thus: qHTS assay to test for compound auto fluorescence at 535 nm (green) in HepG2 cell free culture (AID 720686).
The nature of assay [17]: qHTS assay to test for compound auto fluorescence at 460 nm (blue) in HepG2 cells (AID 720687). In a few lines:
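Cells (2,000/well in MEM with 10% FBS) attached overnight at 37 C, then were exposed to compound or DMSO for 1 hr at 37 C, 5% CO2. Fluorescence read at Ex/Em 405/460 nm, expressed as triamterene-equivalent signal.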

Assay [18] concerns the target Glucocorticoid receptor (Homo sapiens) (UniProt P04150). Nature of the assay: qHTS assay to identify small molecule agonists of the glucocorticoid receptor (GR) signaling pathway (AID 720691; active means well fitted activation curve with a large enough effect in the signal ratio in the repeat runs, not every such curve was filed as active; the % refers to the signal ratio). In a few lines: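 Agonist-mode qHTS in HeLa cells stably expressing a glucocorticoid-response-element beta-lactamase reporter. Fluorescence intensity read with FRET substrate (2 h, room temperature) after 18 h compound treatment at 37 C.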

Assay [19] shares this target. Nature of the assay: qHTS assay to identify small molecule antagonists of the glucocorticoid receptor (GR) signaling pathway (AID 720692; active means well fitted inhibition curve with a large enough effect in the signal ratio in the repeat runs, not every such curve was filed as active; the % refers to the signal ratio). Summed up: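 Inhibition of dexamethasone-driven (5 nM final) beta-lactamase expression was measured in GRE-reporter HeLa cells over 18 h at 37C. Fluorescence was read after 2 h with the B/G FRET substrate at room temperature.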

Results filed as inconclusive are left out. Active and inactive are the calls of the source. Unless noted, the call rests on the fitted dose curve; in most records, active means well fitted curve in the direction sought with a large enough effect in the repeat runs; inconclusive means weak or mixed curves; inactive means no such curve, though single readings can be large; an effect the other way counts as inactive or inconclusive.

Glucocorticoid receptor (Homo sapiens), sequence (P04150 whole entry, looked up): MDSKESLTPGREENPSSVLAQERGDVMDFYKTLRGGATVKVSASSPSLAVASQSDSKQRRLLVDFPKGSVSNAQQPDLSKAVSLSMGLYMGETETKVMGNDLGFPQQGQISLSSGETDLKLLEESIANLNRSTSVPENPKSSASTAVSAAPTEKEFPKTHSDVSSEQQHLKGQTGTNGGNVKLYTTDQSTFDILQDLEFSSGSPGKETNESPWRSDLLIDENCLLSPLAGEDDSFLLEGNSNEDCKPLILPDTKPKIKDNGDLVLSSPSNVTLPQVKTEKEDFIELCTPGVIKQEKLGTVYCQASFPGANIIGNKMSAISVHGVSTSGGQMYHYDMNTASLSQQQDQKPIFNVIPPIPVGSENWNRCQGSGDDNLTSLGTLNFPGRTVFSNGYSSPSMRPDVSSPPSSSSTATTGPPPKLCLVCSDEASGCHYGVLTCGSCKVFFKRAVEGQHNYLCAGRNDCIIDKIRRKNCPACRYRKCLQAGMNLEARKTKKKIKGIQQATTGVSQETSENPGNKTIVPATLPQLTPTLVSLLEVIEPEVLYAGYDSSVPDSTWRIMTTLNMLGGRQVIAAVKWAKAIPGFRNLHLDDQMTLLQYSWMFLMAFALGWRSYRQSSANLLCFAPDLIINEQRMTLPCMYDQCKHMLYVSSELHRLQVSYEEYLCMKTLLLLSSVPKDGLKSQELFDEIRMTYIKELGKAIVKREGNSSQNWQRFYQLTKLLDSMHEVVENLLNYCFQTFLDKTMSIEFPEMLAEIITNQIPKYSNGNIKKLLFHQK

With `CS(=O)(=O)OCCCCOS(C)(=O)=O`, the Potency entry in assay [1], in assay [2], in assay [3], in [4], in [5] and in [6] was “inactive” each time. The Potency entry in assay [7], in [8], in [9], in assay [10], in assay [11] and in assay [12] was “inactive” throughout. Besides, the Potency result in assay [13], in assay [14], in assay [15], in [16] and in assay [17] was “inactive” throughout.
Take `CC12CCC(CC1)C(C)(C)O2`: the Potency result in [1], in assay [2], in [3], in assay [4], in [5] and in [6] was “inactive” each time. The Potency entry in assay [7], in assay [8], in assay [9], in [10], in assay [11] and in [12] was “inactive” throughout. The Potency entry in [13], in assay [14], in assay [15], in assay [16], in assay [17] and in assay [18] was “inactive” throughout. Further, in [19], the Potency result was “inactive”.
As to `CN(C)C(=O)Nc1ccc(Cl)c(Cl)c1`, the Potency result in assay [1], in assay [2], in assay [3], in assay [4], in assay [5] and in [7] was “inactive” throughout. Moreover, the Potency result in assay [8], in [9], in assay [10], in assay [11], in assay [12] and in assay [13] was “inactive” in each case. The Potency entry in assay [14], in [15], in [16], in [17], in [18] and in assay [19] was “inactive” in each case. In assay [6], the Potency was 29.8 µM (active).
